# Bioassay records as filed in PubChem BioAssay.
# RE007 growth inh: less growth of the S. pombe RE007 Vpr strain. S. pombe RE007 Vpr strain, BacTiter-Glo ATP luminescence, 24 h. Potency, µM (top dose mostly 92.2 µM), without a hit: top-dose activity change, negative = less growth, actives largely listed as inhibitors. 360,000 tested, 0.21% active; active = well fitted falling curve with a large enough effect; inconclusive = small, poorly fitted or top-dose-only effect; inactive = no such curve, though single readings can be large or run the other way; also: nearly all actives have a fitted effect of over 50% in size
#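 Fission yeast strain RE007, carrying one chromosomally integrated HIV-1 vpr copy, was seeded at OD 0.01 in PMG+AL medium with 23 nL pinned compound. After 24 h at 30 °C and 99% humidity, viability was read by BacTiter-Glo luminescence.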
# Tb PYK inh: inhibitors of Trypanosoma brucei pyruvate kinase. TbPYK enzyme, Kinase-Glo Plus ATP luminescence, 45 min. 410,000 tested, 0.12% active. Q57TT1. Potency, µM (top dose mostly 76.8 µM), without a hit: at the top dose activity, negative = inhibition, usual class: inhibitors; also: nearly all actives have a fitted effect of over 50% in size
#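 T. brucei PYK with substrate was exposed to pin-transferred compounds across a concentration series, then started with 130 uM ADP (final). After 45 min at room temperature, Kinase-Glo Plus luminescence was read, normalized and curve-fitted.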
# LmPK inhibitor: blocks Leishmania mexicana pyruvate kinase activity. Q27686. purified LmPK, Kinase-Glo ATP luminescence, 1 h. Potency, µM (top dose mostly 57.5 µM), without a hit: top-dose activity change, negative = inhibition, actives largely listed as inhibitors. 290,000 tested, 0.37% active. AID 1721
# Target sequence (Q27686 whole entry, looked up): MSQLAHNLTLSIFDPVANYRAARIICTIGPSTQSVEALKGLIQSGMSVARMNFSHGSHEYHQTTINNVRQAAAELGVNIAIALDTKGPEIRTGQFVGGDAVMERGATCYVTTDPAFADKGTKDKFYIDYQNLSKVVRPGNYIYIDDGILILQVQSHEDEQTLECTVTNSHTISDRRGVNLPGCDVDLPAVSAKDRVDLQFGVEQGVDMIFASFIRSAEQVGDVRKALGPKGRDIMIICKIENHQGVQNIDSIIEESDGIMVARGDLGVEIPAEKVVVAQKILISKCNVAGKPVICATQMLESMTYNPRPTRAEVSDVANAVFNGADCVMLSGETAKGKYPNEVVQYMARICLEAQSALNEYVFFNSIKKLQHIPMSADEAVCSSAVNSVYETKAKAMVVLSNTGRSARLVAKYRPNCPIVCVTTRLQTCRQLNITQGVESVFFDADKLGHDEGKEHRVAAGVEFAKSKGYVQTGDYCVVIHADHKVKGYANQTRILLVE
#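 Pyruvate kinase activity monitored as ATP production (luciferase luminescence). Conditions: 0.1 nM enzyme, 0.5 mM PEP, 0.1 mM ADP, 1 h, RT; normalized against uninhibited and no-enzyme wells.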
# Sm TGR block: inhibitors of Schistosoma mansoni thioredoxin glutathione reductase; Q962Y6; purified TGR, DTNB reduction, TNB absorbance 405 nm; Potency, µM (titrated, usually from 114 µM), inactives show at the highest dose activity change, negative = inhibition, hits mostly inhibitors; 360,000 tested, 3% active; AID 485364; also: nearly all actives have a fitted effect of over 60% in size
#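 Kinetic colorimetric format: TGR-catalysed, NADPH-driven DTNB reduction monitored via TNB absorbance. Enzyme dispensed at 20 nM; compound exposure 15 min at room temperature before reaction start.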
# * = called active by the depositor; u = inconclusive; x = no result given; ! = not confirmed by another sample; [ ] = another dose, or the depositor's remark. Rows were chosen to be rich in hits. Some 3% of all compounds tested hit in one or more screens of this group. Unless noted, calls follow the shape of the dose curve; as a rule, active = well fitted curve in the direction sought with a large enough effect; inconclusive = small, poorly fitted or top-dose-only effect, or another doubt; inactive = no such curve, though single readings can be large; an effect the other way counts as inactive or inconclusive. % is scaled to controls: 0 for no effect and ±100 for the full control effect; potency is read from the fitted curve at half-maximal effect.
SMILES,RE007 growth inh,Tb PYK inh,LmPK inhibitor,Sm TGR block
Cc1cccc(N2C(=O)N(Cc3ccc(C(C)(C)C)cc3)c3ccccc3S2(=O)=O)c1,x,7%,x,6%
Cc1cccc(Nc2nc(N)nc(CCl)n2)c1,0%,-5%,-9%,14µM*
N#Cc1ccc(/C=C/C(=O)O)cc1,9%,4%,2%,-7%
Cc1ccc2ncc3c(-c4ccccc4)nn(CC(=O)NC4CCCCC4)c3c2c1,x,3%,x,2%
COc1cc(/C=N/N=C2/NC(=O)C(CC(=O)O)S2)ccc1OCc1ccc(Cl)cc1 (stereo not given),-2%,18µM*,u,-10%
Cc1ccc(NC(=O)Cn2c(=O)n(CCCCC(=O)NCc3ccco3)c(=O)c3ccccc32)cc1,1%,-4%,0%,-21%
O=C(c1ccco1)[C@@H]1[C@@H]2C(=O)N(c3ccc(F)cc3)C(=O)[C@@H]2C2c3ccccc3C=CN21 (stereo not given in full),x,x,5%,22µM*
CCOC(=O)Cc1ccc2sc(-c3ccccc3)nc2c1,u,u,16µM*,-12%
c1ccc(C2=NNC(=NCc3ccc4c(c3)OCO4)SC2)cc1,6%,-9%,-1%,-15%
CC(C)(C)c1ccc(OCCSc2nc(-c3cccs3)nc3cc(=O)[nH]n23)cc1,x,-4%,x,u
Cc1ccc(C)c(S(=O)(=O)Nc2ccc(O)c(Sc3ncn[nH]3)c2)c1,-1%,-12%,0%,50µM*
Cc1cc(C)cc(NC(=O)CSc2nc(-c3cccc(Cl)c3)nc3c2Cc2c(CO)cnc(C)c2O3)c1,x,-7%,x,35µM*
CC(CNC(=O)c1cc2cc(S(=O)(=O)N3CCCCC3)ccc2n1C)c1ccccc1 (stereo not given),x,4%,x,5%
CN(C)c1ccc(C(=O)/C=C/c2ccco2)cc1,-18%,-17%,-22%,45µM*
CCOC(=O)CNC(=O)/C=C/c1ccc2c(c1)OCO2,9%,5%,-1%,8%
Cc1cc2oc(=O)cc(C)c2cc1NC(=O)CCC(=O)O,9%,-10%,1%,-2%
CCC(C)(C)n1nnnc1C(c1ccc(O)cc1)N1CCc2ccccc2C1 (stereo not given),-14%,31%,7%,u
C/C=C/C(=O)Nc1cccc(C2=NOC3(C2)C[C@@H](C(N)=O)N(C(=O)c2cc([N+](=O)[O-])cc([N+](=O)[O-])c2)C3)c1 (stereo not given in full),-24%,0%,6%,0%
COc1ccccc1N1CCN(C(=O)/C=C/c2ccco2)CC1,2%,-20%,-6%,50µM*
COc1ccc(NC(=O)CSc2oc(-c3ccco3)nc2S(=O)(=O)c2ccc(C)cc2)c(OC)c1,x,0%,x,u
O=C(O)c1ccc(N=Nc2c(O)[nH]c3ccc(Br)cc23)cc1,x,-9%,4%,3%
CN(CCC1CCOCC1)C(=O)CC1C(=O)NCCN1Cc1ccccc1F (stereo not given),-7%,-1%,1%,45µM*
Cc1ccc(-n2c(-c3ccccc3)n[nH]c2=S)c(C)c1,22%,11µM*,-1%,2%
CCCCN(C(=O)/C=C/c1ccco1)c1c(N)n(CCC)c(=O)[nH]c1=O,-5%,-4%,-12%,u
CCOCCCn1c(SCC(=O)Nc2ccccc2OC)nc2ccccc2c1=O,-8%,-3%,0%,-6%
SMILES,RE007 growth inh,Tb PYK inh,LmPK inhibitor,Sm TGR block
COc1ccc2cc(C(=O)NCc3ccco3)c(=O)oc2c1,-4%,-4%,-4%,-29%
Fc1ccc(NCc2ccccc2-c2nnc(-c3ccccc3Cl)o2)cc1Cl,x,-15%,x,30%
Cc1cccc(N2CCN(C(=O)c3noc4c3COc3ccc(C)cc3-4)CC2C)c1 (stereo not given),-11%,2%,0%,5.6µM*!
Cc1noc(C(=O)NCc2ccccc2)c1Cl,2%,1%,0%,5%
CC(C)=CCC/C(C)=C/CC/C(C)=C/CC/C(C)=C/CC1=C(C)C(=O)c2ccccc2C1=O,-5%[18.4 µM],3%,-5%,32µM*
CCOC(=O)C1=C(O)/C(=C\c2ccc(CNC(=O)C(=O)Nc3ccccc3)o2)N=C1C,3%,-12%,2%,8.9µM*
C#CCNC(=O)C1=C[C@H](C2CCCCC2)C[C@H](OCc2ccc(CO)cc2)O1,15%,2%,6%,20µM*
COc1ccccc1C=NNC(=O)NN=Cc1ccccc1OC,-6%,0%,x,x
O=c1oc2ccccc2c(N2CCCC2)c1CN1CCCC1,-9%,-1%,5%,35µM*
COc1ccc(C(=O)N(Cc2ccc(N(C)C)cc2)Cc2ccco2)cc1Cl,x,-1%,x,13%
CS(=O)(=O)N1N=C(c2cccs2)CC1c1ccco1 (stereo not given),-10%,-5%,-7%,7.9µM*
O=C1CN(CC(=O)N2CCCCC2)c2ccccc2O1,u,-2%,-3%,11µM*
CC(=O)OCn1ncc(N2CCOCC2)c(Br)c1=O,16%,-9%,-2%,u
Cc1cc(NC(=O)c2cc(C)on2)no1,-7%,-2%,1%,2%
Cc1ccc2nc(-c3ccc(C)o3)c(Nc3ccc4c(c3)OCCO4)n2c1,x,-8%,x,u
CCOc1ccc(C(C)=O)cc1COc1cccnc1[N+](=O)[O-],-17%,-7%,-2%,35µM*
CNc1ccc2ncc(-c3ccc(OC)c(OC)c3)n2n1,-18%,2%,x,x
O=C1C(Cl)=C(Nc2ccccc2O)C(=O)N1CCc1ccccc1,x,-7%,-2%,28µM*
COCCn1c(SCC(=O)c2ccc3c(c2)OCCO3)nnc1-c1ccoc1C,19%,-17%,-2%,28µM*
O=C(NCc1cccc(Cl)c1)NCc1noc2ccccc12,x,-14%,x,4%
Cc1cccc(Nc2nc3c(s2)CCCC3)c1,25µM*,-6%,-6%,-10%
CN(C)c1nc(F)c(F)c(S(=O)(=O)c2ccccc2)c1F,13%,8%,-1%,40µM*
Cc1ccc2cc(C#N)c(SCC(=O)NCc3ccco3)nc2c1,18%,-7%,3%,35µM*
Cc1cccc2cc(CN(CC3CCCO3)C(c3nnnn3Cc3ccco3)C(C)C)c(=O)[nH]c12 (stereo not given),-2%,-10%,3%,50µM*
CC1CCCN(S(=O)(=O)c2ccc(NC(=O)Cc3ccc(S(=O)(=O)N4CCOCC4)s3)cc2)C1 (stereo not given),4%,5%,x,-13%
COc1ccc(C(=O)NC(=S)NCc2ccccc2)cc1OC,-3%,-2%,0%,x
COc1ccc(-c2cc(C(=O)NCc3ccco3)c3ccccc3n2)cc1,8%,-9%,0%,40µM*
COc1ccc(C(=O)N2[C@@H](C(C)C)COc3cc(Br)ccc3S2(=O)=O)cc1,-10%,5%,x,x
Cc1noc(C)c1NC(=O)N(C)C[C@H]1Oc2ccc(NC(=O)c3ccncc3)cc2C(=O)N([C@H](C)CO)C[C@@H]1C,4%,4%,x,x
